Screening data as filed in PubChem BioAssay.
AmpC detergent: qHTS Inhibitors of AmpC Beta-Lactamase (assay with detergent); P00811; AmpC hydrolysis of nitrocefin, absorbance 480 nm, 0.01% Triton; Potency, µM (doses to about 114 µM), for inactives: at the highest dose activity change, negative = inhibition, actives largely listed as inhibitors; hit rate 0.041% among 370,000;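 further: 0% = no-compound wells and -100% = no-enzyme wells; nearly all actives have a fitted effect of over 25% in size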
Target sequence (P00811 whole entry, looked up): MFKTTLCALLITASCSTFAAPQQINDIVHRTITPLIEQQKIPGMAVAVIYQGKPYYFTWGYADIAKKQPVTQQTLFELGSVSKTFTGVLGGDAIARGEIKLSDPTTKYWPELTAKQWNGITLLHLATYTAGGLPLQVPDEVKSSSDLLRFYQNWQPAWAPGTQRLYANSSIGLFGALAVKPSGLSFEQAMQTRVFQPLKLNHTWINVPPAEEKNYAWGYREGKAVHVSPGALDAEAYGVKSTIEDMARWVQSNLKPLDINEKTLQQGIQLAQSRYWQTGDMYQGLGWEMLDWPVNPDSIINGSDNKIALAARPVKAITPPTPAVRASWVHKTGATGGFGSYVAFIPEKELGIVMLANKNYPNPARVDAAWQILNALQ
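20 mM phosphate pH 7.0 + 0.01% (detergent screen) or 0.0001% Triton X-100; 5.3 nM AmpC reagent; cpd preinc 15 min RT; nitrocefin (800 uM stock) to start; A480 q20 s × 4 min; Activity was normalised to no-enzyme and no-compound control wells.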
Marburg entry inh: qHTS for inhibitors of binding or entry into cells for Marburg Virus | Marburg virus pseudotyped entry inhibition, cell reporter | Potency, µM (titrated, usually from 37.8 µM), for inactives: at the top dose activity change, negative = inhibition, most hits filed as inhibitors | hit rate 1.8% among 300,000; calls by dose curve; tested in HEK293 cells
AMA1-RON2 inh: qHTS for Inhibitors of AMA1-RON; Towards Development of Antimalarial Drug Lead: Primary Screen | AlphaScreen AMA1-biotinylated RON2 peptide binding | hit rate 0.2% among 360,000 | Potency, µM (doses to about 58.2 µM), inactives show at the top dose activity change, negative = inhibition, most hits filed as inhibitors | Plasmodium falciparum AMA1 (3D7) - RON2 peptide interaction;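 further: 0% = vehicle wells and -100% = peptide control; nearly all actives have a fitted effect of over 45% in size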
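AMA1 (3D7) with his tag at 25 nM final met compounds first, then biotinylated RON2 peptide at 25 nM; detection used donor plus acceptor beads, 10 µg/mL apiece, read by AlphaScreen after 30 min at room temperature.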
AmpC no deterg: qHTS Inhibitors of AmpC Beta-Lactamase (assay without detergent); P00811; AmpC nitrocefin hydrolysis, absorbance 480 nm, 0.0001% Triton; Potency, µM (top dose mostly 57.1 µM), for inactives: at the top dose activity change, negative = inhibition, actives largely listed as inhibitors; hit rate 0.52% among 330,000; AID 485341, 2010;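 further: plate controls were no compound for no effect and no enzyme for full effect; nearly all actives have a fitted effect of over 20% in size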
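AmpC (5.3 nM in the dispensed reagent) in 20 mM phosphate pH 7.0 with 0.01% (detergent screen) or 0.0001% Triton X-100 was preincubated with compounds for 15 min at room temperature. Nitrocefin was then added from an 800 uM solution, and hydrolysis was followed at 480 nm.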
Lassa entry inh: qHTS for Inhibitors of binding or entry into cells for Lassa Virus; Potency, µM (top dose mostly 37.9 µM), for inactives: top-dose activity change, negative = inhibition, usual class: inhibitors; Lassa virus pseudotype entry inhibition, cell reporter; hit rate 1.2% among 300,000; calls by dose curve; tested in HEK293 cells; further: nearly all actives have a fitted effect of over 50% in size
An asterisk follows results filed as active; ? = inconclusive; . = not tested or not shown; [ ] = remark or other dose. Hits are enriched below; roughly 2.3% of the tested compounds scored in any of these assays. Unless noted, the call rests on the fitted dose curve; in most records, active means well fitted curve in the direction sought with a large enough effect; inconclusive means small, poorly fitted or top-dose-only effect, or another doubt; inactive means no such curve, though single readings can be large; an effect the other way counts as inactive or inconclusive. Unless noted, on the % scale 0 is the no-effect control and ±100 the full control effect; potency means the concentration at half of the fitted maximal effect.

SMILES	AmpC detergent	Marburg entry inh	AMA1-RON2 inh	AmpC no deterg	Lassa entry inh
COc1ccc(CNC(=O)c2ccc3c(c2)N(Cc2c(F)cccc2Cl)C(=O)CS3)cc1	7%	11µM*	.	.	?
Cc1cc(/C=C2/NC(=O)NC2=O)c(C)n1-c1sc2c(c1C#N)CCCC2	0%	?	-1%	-10%	4.5µM*
Cc1ccsc1/C=C/c1ccc2ccccc2n1	0%	?	-6%	-29%	13µM*
Cc1ccc2cc(/C=N/NC(=O)c3ccccc3O)c(Cl)nc2c1	0%	?	4%	-9%	0%
O=C1c2c(O)ccc(O)c2C(=O)c2c(NCCNCCO)ccc(NCCNCCO)c21	-22%	0.056µM*	10µM*	29%	0.5µM*
Cc1ccc(NS(=O)(=O)c2ccc(C(=O)NC3CCN(Cc4ccccc4)CC3)cc2)cc1	.	?	-13%	3%	11µM*
CC(C)c1nn2c(=O)cc(COC(=O)c3cccc(NC(=O)c4ccccc4F)c3)nc2s1	-8%	.	.	.	0%[46.1 µM]
O=C(Nc1ccc2c(c1)CCCN2C(=O)c1cccs1)c1cccc(C(F)(F)F)c1	0%	.	.	.	?
CC(=O)c1ccc(N2CCN(C(=O)c3n[nH]c4ccccc34)CC2)cc1	-7%	?	-13%	-21%[11.4 µM]	-12%
O=C(O)c1ccc(N/N=C/c2cc(Br)cs2)cc1	0%	5µM*	-4%	-21%	?
C#C[C@]1(O)CCC2C3CCC4=Cc5oncc5CC4(C)C3CCC21C (stereo not given in full)	.	.	-6%	.	.
O=C1CCCC=C1C(O)COCc1ccccc1 (stereo not given)	.	3%[14.2 µM]	.	.	.
CC(=O)N1c2ccc(S(=O)(=O)NCCC(=O)Nc3ccc(Br)c(C)c3)cc2CC1C (stereo not given)	3%	.	.	.	-11%[46.1 µM]
CCOC(=O)c1cc2c(C)n(-c3ccc(C)cc3)c(C)c2ccc1=O	1%	26µM*	-23%	12%	?
CN(C)c1ccc2c(c1)C(=NO)c1ccccc1-2	.	-10%	25µM*	.	-3%
COc1cc2c(c(OC)c1OC)CC(c1ccccc1)=C(c1ccccc1)CC2NC(=O)C(F)(F)F (stereo not given)	.	38%[14.2 µM]	.	.	?
O=C(/C=C/c1ccco1)c1ccc(NC(=O)C23CC4CC(CC(C4)C2)C3)cc1	0%	?	5%[2.32 µM]	18µM*	-4%
CCCN1C(=O)C2=NC(C3CCCC3)=NC2N(CCC)C1=O (stereo not given)	.	14%	.	.	.
CC(C)CCN1C(=O)c2ccccc2CC1(C)C(=O)NC1CCC(C)CC1 (stereo not given)	19%	0%[46.1 µM]	.	.	.
C=CC1(O)C(OC)=CC2C(=O)C1C(c1ccccc1)C2C (stereo not given)	.	14%[14.2 µM]	.	.	?
O=C(O)C1Nc2c(cccc2C(F)(F)F)C2C=CCC12 (stereo not given)	-6%	.	.	-39%	.
Cc1cc(N)n2nc(-c3ccccc3)cc2n1	-4%	8.9µM*	-2%	-23%	?
CN(C)c1ccc(C2CC(c3c(O)n(C4CCCCC4)c(=O)[nH]c3=O)=Nc3ccccc3S2)cc1 (stereo not given)	-12%	1%[46.1 µM]	.	.	15%[46.1 µM]
Cc1ccccc1-c1noc(-c2ccc(NCc3ccco3)c([N+](=O)[O-])c2)n1	17%	29%[46.1 µM]	.	.	-12%[46.1 µM]
Cc1cc(CN(C)C(=O)c2ccc(OC3CCN(CCc4ccccc4)CC3)cc2)on1	-6%	3.2µM*	-5%	48%	24%[46.1 µM]
CC(=O)/C(C#N)=C1\NC(=O)C(Cc2ccccc2)S1 (stereo not given)	3%	2.5µM*	1%	-30%	?
COC(=O)c1ccc(NC(=O)N2CCC(CN3CCc4ccccc4C3)CC2)cc1	-8%	.	.	.	1%[46.1 µM]
O=C(NC1CCCCC1)c1ccc(S(=O)(=O)N2CCCCC2)cc1	-14%	3%	-2%	-23%	2.1µM*
CCSc1ccc(-c2nn(-c3ccccc3)cc2/C=C(/C#N)C(=O)NC)cc1	?	8%	6%	-33%	-10%
CC1(C)O[C@@H](C(O)(c2cc(C(F)(F)F)cc(C(F)(F)F)c2)c2cc(C(F)(F)F)cc(C(F)(F)F)c2)[C@H](C(O)(c2cc(C(F)(F)F)cc(C(F)(F)F)c2)c2cc(C(F)(F)F)cc(C(F)(F)F)c2)O1	.	-9%[14.2 µM]	.	.	.
